GSTO1 counter – blocks human GSTO1 in RBBP9 counter-screen | inhibition, % at 5.96 µM | AID 1974 | recombinant GSTO1, activity-based probe fluorescence polarization | 1.1% of 300,000 active;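 active means inhibition above the campaign mean inhibition plus 3 SD, cut at about 35% in these data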
Target sequence (P78417 whole entry, looked up): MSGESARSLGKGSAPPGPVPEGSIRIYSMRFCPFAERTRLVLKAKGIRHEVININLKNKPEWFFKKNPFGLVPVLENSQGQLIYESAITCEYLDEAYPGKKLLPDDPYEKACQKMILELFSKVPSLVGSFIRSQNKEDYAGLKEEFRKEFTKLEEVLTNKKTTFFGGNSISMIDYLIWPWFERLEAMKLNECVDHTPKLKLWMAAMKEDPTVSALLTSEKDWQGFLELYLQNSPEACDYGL
PME-1 inh – blocks human protein phosphatase methylesterase 1 | AID 2130 | inhibition, % at 5.9 µM | 0.53% of 320,000 active | Q9Y570 | recombinant PME-1, FP-Rh probe fluorescence polarization;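 active means inhibition above the campaign mean of all compounds plus 3 SD, cut at about 26% in these data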;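 further: competitive labeling of PME-1 active site by serine hydrolase directed probe; inhibitors block probe labeling so polarization falls and inhibition rises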
LYPLA2 inh – counter-screen for PME1 inhibitors: inhibitors of human LYPLA2; recombinant LYPLA2, FP-Rh probe fluorescence polarization; inhibition, % at 5.9 µM; 0.38% of 320,000 active; AID 2177;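 active means inhibition above the screen-wide mean plus 3 SD, limit set per campaign, cut at about 26% in these data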
Target sequence (O95372 whole entry, looked up): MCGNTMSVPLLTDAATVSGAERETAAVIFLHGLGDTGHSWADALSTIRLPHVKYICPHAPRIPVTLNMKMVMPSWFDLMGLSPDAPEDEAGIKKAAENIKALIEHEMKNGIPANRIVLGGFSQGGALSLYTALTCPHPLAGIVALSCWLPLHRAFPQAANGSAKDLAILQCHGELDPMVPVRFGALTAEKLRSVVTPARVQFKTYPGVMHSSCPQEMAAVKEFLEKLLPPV
PAD4 inh – blocks human protein arginine deiminase 4; AID 485272; 0.41% of 330,000 active; inhibition, % at 6.36 µM; Q9UM07; recombinant PAD4, RCA probe fluorescence polarization;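 active means percent inhibition above a cutoff equal to the mean of all tested compounds plus 3 SD, cut at about 15% in these data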
Fam108B counter – blocks mouse Fam108B hydrolase in RBBP9 counter-screen | 0.33% of 300,000 active | inhibition, % at 9.51 µM | AID 1947 | recombinant Fam108B, FP-Rh probe fluorescence polarization;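 active means inhibition above the screen mean inhibition plus 3 SD, computed separately per campaign, cut at about 18% in these data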;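 further: inhibitors lower polarization as less probe binds the enzyme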
LYPLA1 counter – LYPLA1 (human) inhibition in PME1 counter-screen; recombinant LYPLA1, FP-Rh probe fluorescence polarization; inhibition, % at 5.9 µM; 0.16% of 320,000 active; O75608; AID 2174;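 active means inhibition above the mean of all tested compounds plus 3 SD, set per campaign, cut at about 14% in these data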;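 further: inhibitors block serine hydrolase probe labeling of LYPLA1 so polarization falls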
Target sequence (O75608 whole entry, looked up): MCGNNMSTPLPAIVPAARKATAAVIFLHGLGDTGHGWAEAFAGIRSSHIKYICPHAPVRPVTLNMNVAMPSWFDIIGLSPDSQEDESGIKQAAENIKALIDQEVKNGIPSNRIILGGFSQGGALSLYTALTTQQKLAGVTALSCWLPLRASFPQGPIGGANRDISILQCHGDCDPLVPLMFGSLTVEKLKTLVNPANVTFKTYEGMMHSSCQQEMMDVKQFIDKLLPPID
GSTO1 confirm – GSTO1 (human) inhibition, confirmation. shares compounds with GSTO1 counter. recombinant GSTO1, probe fluorescence polarization. AID 2176. 54% of 2,400 active. inhibition, % at 5.96 µM;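 active means inhibition above the primary screen's cutoff, its mean inhibition plus 3 SD, cut at about 35% in these data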;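 further: loss of polarization as inhibitors block binding of rhodamine sulfonate ester activity probe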
GSTO1 ABPP inh – blocks recombinant human glutathione S-transferase omega 1. AID 463110. 30% of 130 active. inhibition, % at 1 µM. recombinant GSTO1, gel ABPP SE-Rh probe fluorescence. shares compounds with GSTO1 counter;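 active means inhibition of the enzyme GSTO1 above about 75%, limit read from the data; inactive means inhibition below that limit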
Large screens that a line does not name were inactive (follow-up assays come after a bar, where shown). This is a sample that favours compounds with a hit; in the whole collection about 1.8% have one here.

COC(=O)c1ccccc1NC(=O)c1ccccc1SC	GSTO1 counter 65.8 | GSTO1 confirm inactive
COc1ccccc1N(CC1CO1)S(=O)(=O)c1ccc(C)cc1 (centres undefined)	GSTO1 counter 74.7 | GSTO1 confirm 82.6 | GSTO1 ABPP inh inactive
CC(C)=NOCC(=O)Nn1c(COc2ccccc2)nc2ccccc2c1=O	none
NC(=O)N/N=C/c1coc2ccc(O)cc2c1=O	GSTO1 counter 70 | GSTO1 confirm inactive
CC(C)c1ccc(C2(C)NC(=O)N(CC(=O)NCC3COc4ccccc4O3)C2=O)cc1 (centres undefined)	none (no result: GSTO1 counter, Fam108B counter)
O=[N+]([O-])c1ccccc1N(CC1CO1)S(=O)(=O)c1ccccc1 (centres undefined)	GSTO1 counter 81.4 | GSTO1 confirm 94.0 | GSTO1 ABPP inh inactive
CC1=CC(C)(C)N(C(=O)CCl)c2ccccc21	GSTO1 counter 65 | GSTO1 confirm 58 | GSTO1 ABPP inh inactive
COc1ccc(-c2nc(-c3ccccc3)c(-c3cc([N+](=O)[O-])ccc3C)[nH]2)cc1OC	none
CCn1c(=O)c(C(=O)CN2CC(C)OC(C)C2)c(N)n(Cc2ccccc2)c1=O (centres undefined)	none
CCOC(=O)C1=C(C)N(c2ccccc2)C(=O)/C1=C\c1ccc(O)c(OC)c1	GSTO1 counter 62 | GSTO1 confirm inactive
O=C(O)c1ccc(N/N=C/C(Br)=C/c2ccccc2)cc1	GSTO1 counter 64.4 | GSTO1 confirm 64.7
CCOc1ccccc1N1CCN(C(=O)CCCN2C(=O)c3cccc4cccc(c34)C2=O)CC1	none
C=C(C)CNC(=S)N=Nc1c(O)[nH]c2ccc([N+](=O)[O-])cc12	GSTO1 counter 42 | GSTO1 confirm 37
CCCCCn1c(=O)c2ccccc2n2c(CCl)nnc12	GSTO1 counter 83.9 | GSTO1 confirm 95.0 | GSTO1 ABPP inh inactive
COc1cc2c(cc1OC)C(c1ccccc1)N(C(=O)CCl)CC2 (centres undefined)	GSTO1 counter 88 | GSTO1 confirm 96 | GSTO1 ABPP inh 75
Cc1ccc(C)c(NC(=O)CSc2nnc(NC(=O)C3CC3)s2)c1	none
COC1=C(Nc2ccc(O)cc2)C(=O)c2ccccc2C1=O	none
Cc1ccc(NC(=O)CC(=O)Nc2ccc(C)c(C)c2)cc1C	none
O=C(CCl)N(Cc1ccccc1)c1ccccc1	GSTO1 counter 93 | GSTO1 confirm 96 | GSTO1 ABPP inh inactive
COC(=O)CCC(=O)OC1(C)C(=O)C2=COC(c3ccc(OC)cc3)=CC2=C(Br)C1=O (centres undefined)	none
CCN(CC)c1ccc(/C=N/NC(=O)c2cc3ccccc3[nH]2)cc1	none
O=Nc1c(O)c2ccccc2c2ccccc12	GSTO1 counter 78.0, PME-1 inh 35.4 | GSTO1 confirm 80.7
Cc1ccc(S(=O)(=O)NC2=C(N3CCN(c4ccccc4F)CC3)C(=O)c3ccccc3C2=O)cc1	none
COc1ccc(C)cc1NS(=O)(=O)c1ccc(Cl)nc1	none (no result: GSTO1 counter, Fam108B counter)
COC(CNC(=O)C1CCCN1C(=O)OCc1ccccc1)OC (centres undefined)	none
Cc1ccccc1OCCC(=O)Nc1ccc(N2CCOCC2)cc1N1CCOCC1	none
CCOC(=O)C/C(N)=N/NC(=O)c1ccc(Cl)cc1Cl	GSTO1 counter 62.1 | GSTO1 confirm inactive
COc1ccc(-c2[nH]ncc2CN2CCN(Cc3cccs3)CC2)cc1F	GSTO1 counter 72.4 | GSTO1 confirm inactive
O=C(COc1ccccc1Cl)Nc1ccc(S(=O)(=O)Nc2ccccn2)cc1	none
C=CCn1c(SCC(=O)c2ccc(O)c(O)c2)nnc1-c1cccnc1	GSTO1 counter 40.2 | GSTO1 confirm inactive
Cc1ccc(N2CCN(CCCN3C(=O)C4CCCN4C3=O)CC2)cc1 (centres undefined)	none
Cc1cccc(C)c1OCc1cc(C(=O)N(Cc2c(C)nn(C)c2C)C2CC2)no1	none
COCC(=O)N(Cc1cc2ccc(C)cc2[nH]c1=O)c1ccc(OC)cc1	none
CCC(SC1=NCCS1)C(=O)Nc1nnc(-c2ccccc2OC)s1 (centres undefined)	GSTO1 counter 59.5 | GSTO1 confirm 60.6
O=C1CC(N2CCOCC2)=NN1c1ccc([N+](=O)[O-])cc1	GSTO1 counter 48.2 | GSTO1 confirm inactive
O=C1COc2cc(S(=O)(=O)CCC(=O)N3CCCCC3)c(Cl)cc2N1	none
COCCN(C(=O)CSc1nc(N)cc(=O)[nH]1)c1c(N)n(Cc2ccccc2)c(=O)[nH]c1=O	none
CCN(CC(=O)Nc1c(F)cccc1F)C(=O)/C=C/c1ccc2ccccc2n1	GSTO1 counter 62.2 | GSTO1 confirm inactive
Cc1ccccc1N(Cc1cc(=O)[nH]c2ccccc12)C(=O)CCl	GSTO1 counter 74 | GSTO1 confirm 75 | GSTO1 ABPP inh inactive
CC(=O)c1ccc(NC2=C(N3CCOCC3)C(=O)c3ccccc3C2=O)cc1	GSTO1 counter 39.3 | GSTO1 confirm inactive
Oc1ccc(/C=N/N(c2ccccc2)c2ccccc2)c(O)c1O	GSTO1 counter 50.8 | GSTO1 confirm inactive
COc1cc(C2C(C#N)=C(N)Oc3c2c(-c2ccccc2)nn3-c2ccccc2)cc(OC)c1OC (centres undefined)	GSTO1 counter 52 | GSTO1 confirm inactive
C=CCn1c(=O)c2ccccc2n2c(SCC(=O)NCCc3ccccc3)nnc12	none
COCC(C)NC(=O)c1cc(-c2ccc(OC)c(OC)c2)on1 (centres undefined)	GSTO1 counter 53 | GSTO1 confirm inactive
CC(=O)NCCc1cnc[nH]1	GSTO1 counter 47.3 | GSTO1 confirm inactive
ClCc1csc(-c2ccc(Cl)cc2)n1	GSTO1 counter 91 | GSTO1 confirm 101 | GSTO1 ABPP inh inactive
CSc1nc2ccc3nc(NC(=O)c4ccc(C)cc4)sc3c2s1	none
CC(=O)c1c(C)oc2ccc(NS(=O)(=O)c3ccc(O)c(C(=O)O)c3)cc12	none
CC(=O)Nc1ccc(NC(=O)c2ccccc2Nc2ccccc2)cc1	none
Cc1ccc[n+](CC(=O)Nc2ccc([N+](=O)[O-])cc2)c1	GSTO1 counter 91.4 | GSTO1 confirm 94.7
CC(C)(C)C(=O)NC(c1ccccc1)c1c(O)ccc2ccccc12 (centres undefined)	GSTO1 counter 53 | GSTO1 confirm inactive
CN(C)C(=O)c1cc(C(=O)c2ccccc2)c[nH]1	GSTO1 counter 67.3 | GSTO1 confirm inactive
O=S(=O)(Nc1ccc(N=Nc2ccccc2)cc1)c1ccccc1	none
O=C(CCl)N(Cc1cc(=O)[nH]c2ccccc12)c1ccccc1	GSTO1 counter 85 | GSTO1 confirm 92 | GSTO1 ABPP inh inactive
CS(=O)(=O)N(CC(=O)NCC1CCCO1)c1cc(Cl)ccc1Cl (centres undefined)	none

Source: PubChem BioAssay
